Six1-Eya2 inh – qHTS Assay for Inhibitors of the Six1/Eya2 Interaction; activity change, % (no concentration beside the values); Homeobox protein SIX1 (Homo sapiens) + Protein phosphatase EYA2 (Homo sapiens), …; 360,000 tested, 0.56% active; AlphaScreen GST-Six1/His-Eya2 binding, biochemical; active compounds read low; in the data active = activity change below about -65%; inconclusive = mostly about -30% to -63%
Target sequence (O00167 whole entry, looked up): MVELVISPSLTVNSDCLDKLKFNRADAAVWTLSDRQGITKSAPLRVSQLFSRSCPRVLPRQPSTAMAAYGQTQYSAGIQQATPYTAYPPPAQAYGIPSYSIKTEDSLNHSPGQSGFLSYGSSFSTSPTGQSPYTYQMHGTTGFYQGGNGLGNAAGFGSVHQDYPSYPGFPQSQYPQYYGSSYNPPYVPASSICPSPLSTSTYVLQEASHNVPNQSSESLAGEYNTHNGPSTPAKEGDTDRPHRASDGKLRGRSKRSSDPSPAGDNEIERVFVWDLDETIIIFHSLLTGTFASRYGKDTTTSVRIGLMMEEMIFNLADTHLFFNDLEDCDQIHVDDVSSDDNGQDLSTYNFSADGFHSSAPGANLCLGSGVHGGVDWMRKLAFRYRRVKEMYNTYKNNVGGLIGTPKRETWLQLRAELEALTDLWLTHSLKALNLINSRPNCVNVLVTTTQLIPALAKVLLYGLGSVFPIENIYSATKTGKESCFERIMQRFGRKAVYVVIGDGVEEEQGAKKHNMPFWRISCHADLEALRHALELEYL
Target sequence (Q15475 whole entry, looked up): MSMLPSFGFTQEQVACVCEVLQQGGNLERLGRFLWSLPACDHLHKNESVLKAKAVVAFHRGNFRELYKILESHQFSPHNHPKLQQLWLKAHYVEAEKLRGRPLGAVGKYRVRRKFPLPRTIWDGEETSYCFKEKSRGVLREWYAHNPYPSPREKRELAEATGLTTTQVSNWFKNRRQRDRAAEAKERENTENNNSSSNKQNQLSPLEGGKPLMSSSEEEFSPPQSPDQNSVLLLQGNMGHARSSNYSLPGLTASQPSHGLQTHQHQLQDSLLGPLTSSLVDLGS
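Homogeneous AlphaScreen proximity assay pairing GST-Six1 with His-tagged Eya2 (added as 5X mix: 250 nM and 500 nM) in 50 mM Tris pH 8.0, 300 mM NaCl, 1 mM TCEP. Glutathione donor and nickel acceptor beads; 1 h, 37 °C, dark.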
DT40 TDP1 CPT – qHTS for Inhibitors of human tyrosyl-DNA phosphodiesterase 1 (TDP1): qHTS in cells in presence of CPT; 420,000 tested, 12% active; AID 686979, 2013; Potency, µM (doses to about 46.2 µM), usual class: inhibitors; chicken DT40 Tdp1-/-;hTDP1 cells + 20 nM CPT, ATP luminescence, 48 h; note: nearly all actives have a fitted effect of over 55% in size
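Chicken DT40 Tdp1-/- cells stably complemented with human TDP1 were seeded at 400 cells/well in medium containing 20 nM camptothecin, exposed to pin-transferred compounds, and grown at 37 °C for at least 48 hr. Viability was read as ATP luminescence.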
TDP1 cell noCPT – qHTS for Inhibitors of human tyrosyl-DNA phosphodiesterase 1 (TDP1): qHTS in cells in absence of CPT; DT40 Tdp1-/- hTDP1 cells, no CPT, ATP luminescence, 48 h; Potency, µM (titrated, usually from 46.2 µM), actives largely listed as inhibitors; 420,000 tested, 15% active; AID 686978, 2013; note: nearly all actives have a fitted effect of over 55% in size
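Chicken DT40 Tdp1-/- cells complemented with human TDP1, screened without camptothecin (DMSO vehicle only), 400 cells/well. Compounds pin-transferred, cells incubated at 37 °C for at least 48 hr. Growth read as ATP-dependent luminescence (CellTiter-Glo, 30 min at RT).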
IL1B secr inh – qHTS for Inhibitors of Inflammasome Signaling: IL-1-beta AlphaLISA Primary Screen. 360,000 tested, 4.7% active. THP-1 LPS/ATP IL-1B secretion, AlphaLISA, 16 h; active compounds read low. activity change, % at 57.5 µM. AID 743279, 2014; in the data active = activity change below about -50%; inconclusive = mostly about -30% to -49%
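THP-1 cells pretreated 1 hr with compounds (up to 57.5 uM final), then stimulated with LPS (250 ng/mL final) plus ATP (1.25 mM final); secreted IL-1B measured by AlphaLISA after 16 hr, decreased signal indicating inhibition.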
TDP1 block – qHTS Assay for Inhibitors of Tyrosyl-DNA Phosphodiesterase (TDP1) | Tyrosyl-DNA phosphodiesterase 1 (Homo sapiens), Q9NUW8 | recombinant TDP1, AlphaScreen DNA substrate cleavage | Potency, µM (titrated, usually from 130 µM), actives largely listed as inhibitors | 350,000 tested, 0.28% active | AID 485290, 2010; note: nearly all actives have a fitted effect of over 40% in size
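Recombinant E. coli-expressed Tdp1 (1 nM) preincubated with compound 15 min at RT, then 5'-biotin/3'-phosphotyrosine-FITC DNA substrate (15 nM) added for 5 min. AlphaScreen beads (10 ug/ml) added, 10 min RT; tyrosine-FITC cleavage read as signal loss.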
CtBP-E1A inh – qHTS Assay for Inhibitors of the CtBP/E1A Interaction | CtBP / adenovirus E1A interaction (AlphaScreen) | AlphaScreen GST-E1A/His-CtBP binding, 1536-well; active compounds read low | activity change, % (test concentration not listed) | 340,000 tested, 0.49% active | AID 651724, 2012; in the data active = activity change below about -65%; inconclusive = mostly about -30% to -63%
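Steps: dispense buffer (Tris pH 8.0, NaCl 300 mM, TCEP 1 mM, BSA, Tween 20); add 5X protein mix (GST-E1A, His-CtBP, 125 nM each); pin 23 nL compound; 2 h at 37 °C, dark; add 5X beads (50 ug/mL); 1 h; read.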
Large screens that a line does not name were inactive. Compounds with a hit are over-represented: about 18% of the library has one in this group of screens. Unless noted, calls come from the whole dose curve; as a rule, active = well fitted curve in the direction sought with a large enough effect; inconclusive = small, poorly fitted or top-dose-only effect, or another doubt; inactive = no such curve, though single readings can be large; an effect the other way counts as inactive or inconclusive.

COc1ccc(-c2cc(NC(C)=O)c3ncc(-c4ccccc4)n3c2)cc1OC	DT40 TDP1 CPT inconclusive, TDP1 cell noCPT inconclusive (no result: TDP1 block)
O=C(Cc1ccc(S(=O)(=O)N2CCOCC2)s1)N1CCN(S(=O)(=O)c2cccc(Cl)c2)CC1	DT40 TDP1 CPT 16.4µM, TDP1 cell noCPT 16.4µM
CC1CCc2nc(NC(=O)CN3CCN(c4ccccc4)CC3)sc2C1 (stereo not given)	DT40 TDP1 CPT inconclusive, TDP1 cell noCPT 21µM
O=C(Cc1ccccc1)Nc1ccc(CN2CCOCC2)cc1	none
COC(=O)NC1(C(=O)O)CCCC1	none
COc1ccc(NC(=O)Cn2c(=O)n(Cc3ccco3)c(=O)c3sc4ccccc4c32)c(OC)c1	none (no result: Six1-Eya2 inh, IL1B secr inh, CtBP-E1A inh)
CC(C)C(C(=O)NC1CCCC1)N(Cc1ccco1)C(=O)CNS(=O)(=O)c1ccccc1 (stereo not given)	none
Cc1cccc(C)c1NC(=O)CCCN1CC(C)OC(C)C1 (stereo not given)	none
CN(C(=O)c1ccc(-c2nn(C)c(=O)c3ccccc23)cc1)C1CCCCC1	DT40 TDP1 CPT 13µM, TDP1 cell noCPT 16µM, IL1B secr inh inconclusive (no result: TDP1 block)
CCCn1c(CN2CCN(C(=O)OCC)CC2)nc2cc(NC(C)=O)ccc21	DT40 TDP1 CPT inconclusive, TDP1 cell noCPT 16.4µM (no result: TDP1 block, CtBP-E1A inh)
O=C(Nc1ccc(S(=O)(=O)N2CCC(c3nc4ccccc4s3)CC2)cc1)c1ccc(F)cc1	none (no result: Six1-Eya2 inh, IL1B secr inh, CtBP-E1A inh)
COCCCNC(=O)COc1ccc2oc3c(c2c1)CCCC3	DT40 TDP1 CPT inconclusive, TDP1 cell noCPT inconclusive
Cc1cccc(NC(=O)COc2ccc3oc4c(c3c2)CCCC4)c1	DT40 TDP1 CPT 16.4µM, TDP1 cell noCPT 18.4µM (no result: Six1-Eya2 inh, IL1B secr inh, TDP1 block, CtBP-E1A inh)
CCOC(=O)c1c(C)oc2c1c(CN1CCN(CCO)CC1)c(O)c1ccccc12	DT40 TDP1 CPT inconclusive, TDP1 cell noCPT inconclusive, IL1B secr inh -97.8
CCN(CC)c1ccc(NC(=S)NC(=O)c2ccco2)cc1	Six1-Eya2 inh -69.7, DT40 TDP1 CPT 18.4µM, TDP1 cell noCPT 18.4µM
CC1(C(=O)NS(=O)(=O)Cc2cccc(Cl)c2)CCN1C(=O)c1ccc(C2CCCCC2)cc1 (stereo not given)	none (no result: TDP1 block)
CO[C@H]1C[C@@H]2CC[C@@H](C)[C@@](O)(O2)C(=O)C(=O)N2CCCC[C@H]2C(=O)O[C@H](C(C)C[C@H]2CC[C@@H](O)[C@H](OC)C2)CC(=O)[C@H](C)/C=C(\C)[C@@H](O)[C@@H](OC)C(=O)[C@H](C)C[C@H](C)/C=C/C=C/C=C/1C (stereo not given in full)	DT40 TDP1 CPT 0.0079µM, TDP1 cell noCPT inconclusive (no result: Six1-Eya2 inh, IL1B secr inh, CtBP-E1A inh)
Cc1ccc(S(=O)(=O)N2CCN(C(=O)Cc3ccc(S(=O)(=O)N4CCOCC4)s3)CC2)cc1	none
O=c1cc(-c2cccc(Br)c2)nc(-c2ccccc2F)o1	DT40 TDP1 CPT 25.9µM, TDP1 cell noCPT 18.4µM

Compound activity as filed in PubChem.
